Unmarked numbers belong to inactive results. Records with an inconclusive call do not appear. Activity calls are given as the source filed them. The call rests on the fitted dose curve; in most records, active means well fitted activation curve with a large enough effect in the repeat runs; inconclusive means weak or mixed curves; inactive means flat fitted curve, though single readings scatter.
Experiment: A CellTox Green Cytotoxicity Assay to monitor cytotoxicity in HepG2 cells - 0 hour (AID 1224882); further: nearly all actives have a fitted effect of over 35% in size
Details: CellTox Green fluorescence; series mostly up to 76.8 µM; cytotoxicity: at the top concentration
Procedure, shortened: (§1)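 HepG2 cells were seeded together with the CellTox Green dye at 600 cells/well, left 5 h at 37 C/5% CO2, then given compounds in DMSO. Fluorescence from dye bound to dead-cell DNA was read repeatedly over 40 h of treatment at 37 C.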
On the % scale 0 is the no-effect control and ±100 the full control effect.

| Structure (SMILES) | cytotoxicity |
| --- | --- |
| CCCCCCCCCCCC[N+](C)(C)CC(=O)[O-] | 2.53% |
| CCOC(=O)C(C)Oc1ccc(Oc2nc3ccc(Cl)cc3o2)cc1 (stereo not drawn) | 8.49% |
| O=C(N[C@@H](c1ccccc1)[C@@H]1CCCCN1)c1cccc(C(F)(F)F)c1Cl | -12.8% |
| CC(Cl)C(Cl)Cl (stereo not drawn) | 1.48% |
| CCCCCCCCCCCC[N+](C)(C)CCCS(=O)(=O)[O-] | 7.04% |
| CCOC(=N)CC(=O)OCC | -3.91% |
| CCCCOC(=O)CCS | -3.83% |
| COc1ccc([C@@H]2Sc3ccccc3NC(=O)[C@@H]2O)cc1 | -1.13% [at 35.3 µM] |
| CN1CCN(CCCN2c3ccccc3Sc3ccc(S(=O)(=O)N(C)C)cc32)CC1 | -1.01% [at 35.3 µM] |
| CCCCC(CC)C(=O)OCCOCCOCCOCCOC(=O)C(CC)CCCC (stereo not drawn) | 5.48% |
| Cc1ccc(S(=O)(=O)NC2CCCCC2)cc1 | -1.4% |
| CC1(C)C2=CCCC(C)(C)[C@]23CC[C@H]1C3 | -6.81% |
| CCCCCCCCCCCC(=O)[O][Sn]([CH2]CCC)([CH2]CCC)[O]C(=O)CCCCCCCCCCC | 9.2% [at 35.3 µM] |
| CC(=O)Oc1ccc2c(c1)CC[C@@H]1[C@@H]2CC[C@]2(C)[C@@H](O)CC[C@@H]12 | -0.479% [at 35.3 µM] |
| COCCOC | 2.49% |
| C/C=C/C=C/CCCCCCCO | 1.17% |
| O=C(Nc1ccc([N+](=O)[O-])cc1)Nc1ccc([N+](=O)[O-])cc1 | -9.9% [at 35.3 µM] |
| NC(=O)N(O)[C@@H]1C=C[C@H](Oc2cccc(Oc3ccc(F)cc3)c2)C1 | 0.809% |
| Oc1ccc(Nc2ccccc2)cc1 | -3.23% |
| Nc1nccs1 | -4.93% |
| CC(=O)OCC(=O)[C@H]1CC[C@H]2[C@@H]3CCC4=CC(=O)CC[C@]4(C)[C@H]3CC[C@]12C | -0.183% [at 35.3 µM] |
| CC1=C(/C=C/C(C)=C\C=C\C(C)=C\C(=O)O)C(C)(C)CCC1 | 1.67% |
| CCCCC1C(=O)N(c2ccccc2)N(c2ccc(O)cc2)C1=O (stereo not drawn) | 0.955% [at 35.3 µM] |
| COc1cc2ncnc(Nc3ccc(F)c(Cl)c3)c2cc1OCCCN1CCOCC1 | -3.18% [at 35.3 µM] |
| O=C(c1ccc(O)cc1)c1ccc(Cl)cc1 | -5% |
| Cc1cc(S(=O)(=O)O)ccc1N=Nc1c(O)ccc2ccccc12 | -26.8% |
| CCOc1cc(N)c(Cl)cc1C(=O)NCC1CN(Cc2ccc(F)cc2)CCO1 (stereo not drawn) | 3.96% [at 35.3 µM] |

Experiment: A CellTox Green Cytotoxicity Assay to monitor cytotoxicity in HepG2 cells - 32 hour (AID 1224883); further: nearly all actives have a fitted effect of over 50% in size; further: potency means the concentration at half of the fitted maximal effect
Details: CellTox Green fluorescence; series mostly up to 76.8 µM; cytotoxicity increase: at the top concentration
Procedure, shortened: as §1

| Structure (SMILES) | cytotoxicity increase | Potency |
| --- | --- | --- |
| CCOC(=O)C(C)Oc1ccc(Oc2nc3ccc(Cl)cc3o2)cc1 (stereo not drawn) | 2.74% | – |
| CC(Cl)C(Cl)Cl (stereo not drawn) | 7.36% | – |
| CN(C)CCOC1=Cc2ccccc2Sc2ccc(Cl)cc21 | – | 23.9 µM (active) |
| CC1=C(C=O)C(C)(C)CCC1 | -11.8% | – |
| CCCCCCCCCCCC[N+](C)(C)CCCS(=O)(=O)[O-] | 24% | – |
| CCOC(=N)CC(=O)OCC | -0.0266% | – |
| CCCCOC(=O)CCS | -11% | – |
| CN1CCN(CCCN2c3ccccc3Sc3ccc(S(=O)(=O)N(C)C)cc32)CC1 | – | 26.8 µM (active) |
| Cc1nc2ccccc2s1 | 3.13% | – |
| CCCCC(CC)C(=O)OCCOCCOCCOCCOC(=O)C(CC)CCCC (stereo not drawn) | -1.09% | – |
| Cc1ccc(S(=O)(=O)NC2CCCCC2)cc1 | -2.01% | – |
| CCCC1C(CC)=CC(CC)=CN1c1ccccc1 (stereo not drawn) | 4.31% | – |
| O=C(O)c1cccc(O)c1 | -1.25% | – |
| O=C(C(=O)c1ccccc1)c1ccccc1 | -7.94% | – |
| CCCCCCCCCCCC(=O)[O][Sn]([CH2]CCC)([CH2]CCC)[O]C(=O)CCCCCCCCCCC | – | 19 µM (active) |
| CCOC(=O)OCC | 3.89% | – |

| Structure (SMILES) | cytotoxicity increase | Potency |
| --- | --- | --- |
| COCCOC | 0.614% | – |
| C/C=C/C=C/CCCCCCCO | 16.6% | – |
| CNCCCC1c2ccccc2C=Cc2ccccc21 | – | 23.9 µM (active) |
| NC(=O)N(O)[C@@H]1C=C[C@H](Oc2cccc(Oc3ccc(F)cc3)c2)C1 | – | 38.9 µM (active) |
| Oc1ccc(Nc2ccccc2)cc1 | 1.77% | – |
| Nc1nccs1 | -1.49% | – |
| CC(=O)OCC(=O)[C@H]1CC[C@H]2[C@@H]3CCC4=CC(=O)CC[C@]4(C)[C@H]3CC[C@]12C | -1.1% [at 35.3 µM] | – |
| CCCCC1C(=O)N(c2ccccc2)N(c2ccc(O)cc2)C1=O (stereo not drawn) | – | 10.7 µM (active) |
| COc1cc2ncnc(Nc3ccc(F)c(Cl)c3)c2cc1OCCCN1CCOCC1 | – | 23.9 µM (active) |
| O=C(c1ccc(O)cc1)c1ccc(Cl)cc1 | -0.102% | – |
| Cc1cc(S(=O)(=O)O)ccc1N=Nc1c(O)ccc2ccccc12 | -22% | – |
| CCOc1cc(N)c(Cl)cc1C(=O)NCC1CN(Cc2ccc(F)cc2)CCO1 (stereo not drawn) | 0.248% [at 35.3 µM] | – |
| O=C1NCCN1 | -2.72% | – |
| CN1C(=O)CC(C)(c2ccccc2)C1=O (stereo not drawn) | -12.8% [at 35.3 µM] | – |
| Nc1ccc(S(=O)(=O)O)c(N)c1 | 9.59% | – |

From PubChem BioAssay (Tox21)
